# Test results published in PubChem BioAssay AID2102 (Southern Research Specialized Biocontainment Screening …, 2009).
# Hit rate of the full screen: of about 1,100 compounds, about 210 (19%) were called active. No rule for the calls is given here. Only a sample is shown. Measured potencies and affinities stand elsewhere.
# Assay: host cell cytotoxicity, dose response, cytotoxicity control for SV40 T antigen inhibitor project, selected hits (AID 2102);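 also: cells exposed to compounds for 72 hours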
# Settings: Host cell viability cytotoxicity counter-screen; series mostly up to 50 µM
row,SMILES,outcome
1,CNC(=O)c1ccc(-c2sc3nc(N4CCOCC4)c4c(c3c2N)CC(C)(C)OC4)o1,inactive
2,CN1CC(C(=O)O)Cc2c1ccc1ccccc21 (configuration not stated),inactive
3,COc1cc(C(=O)Nc2ccc(O)cc2)ccc1OC(C)=O,inactive
4,CN(C)c1ccc(NC(N)=S)cc1,inactive
5,COc1cc(/C=N/NC(=O)c2cccc(S(=O)(=O)N3CCCC3)c2)ccc1O,inactive
6,Cc1nc(-c2ccc(O)c(O)c2)cs1,inactive
7,Cc1ccc(S(=O)(=O)Nc2nc(C)cc(N/N=C/c3ccc(O)cc3)n2)cc1,inactive
8,CCOc1cc(/C=C2\SC(=O)N=C2N)ccc1O,inactive
9,Nc1nc2ccc(N3CCOCC3)cc2s1,inactive
10,COc1cc(C(=O)Nc2ccc(N(C)C)cc2)cc(OC)c1OC,inactive
11,Oc1ccc(-c2csc(Nc3ccccn3)n2)cc1O,inactive
12,CN(C)c1ccc(Nc2nc(-c3cccnc3)cs2)cc1,inactive
13,CC(=O)c1cccc(S(=O)(=O)N2CCCC(c3nc(-c4ccc(C)o4)no3)C2)c1 (configuration not stated),inactive
14,Cc1cc(C)nc(SCc2cc(=O)c(OC(=O)c3ccc(S(=O)(=O)N4CCCC4)cc3)co2)n1,inactive
15,CC(C)c1ccc(S(=O)(=O)N2CCN(CCC(=O)Nc3ccc(N(C)C)cc3)CC2)cc1,inactive
16,Nc1nc(-c2ccco2)cs1,inactive
17,Cc1ccsc1/C=N/n1c(-c2cccnc2)n[nH]c1=S,inactive
18,COc1cc(/C=N/NC(=O)c2ccoc2C)cc(OC)c1O,inactive
19,O=C(CCN1C(=O)/C(=C\c2ccco2)SC1=S)Nc1ccc(C(=O)O)c(O)c1,inactive
20,O=C(CCN1C(=O)/C(=C/c2ccco2)SC1=S)Nc1ccc(C(=O)O)c(O)c1,inactive
21,COc1cc(/C=N/NC(=O)CSc2ccccn2)ccc1O,inactive
22,Cc1ccc(NC(=O)CN2C(=O)N/C(=C\c3cccn3-c3cccc(C(=O)O)c3)C2=O)cc1,inactive
23,CN(C)c1ccc(N2C(=O)CC(Nc3ccc(N4CCOCC4)cc3)C2=O)cc1 (configuration not stated),inactive
24,Oc1ccc(/C=N/Nc2nccnc2Cl)cc1,inactive

row,SMILES,outcome
1,Cc1cc(O)ccc1N/C=C1\CCCC1=O,inactive
2,CC1(C)N([O-])c2cc([N+](=O)[O-])ccc2[N+]1=O,inactive
3,O=c1c2c([N+](=O)[O-])cc([N+](=O)[O-])cc2sn1Cc1ccccc1,inactive
4,Cn1c(SCC(=O)c2ccc(O)c(O)c2)nnc1-c1cccs1,inactive
5,O=c1cc(-c2ccc(Br)cc2)[nH][nH]1,inactive
6,O=C(NC(=S)Nc1ccc(O)cc1)c1ccccc1Cl,inactive
7,COc1cc(/C=N/Nc2nc3ccccc3[nH]2)cc(OC)c1O,inactive
8,Nc1ccc2nc(CCCCCCCCc3nc4ccc(N)cc4[nH]3)[nH]c2c1,inactive
9,Cc1ccnc(-n2sc3ccccc3c2=O)n1,inactive
10,O=c1c2ccccc2sn1-c1nccs1,inactive
11,COc1ccc(/C=N/NC(=O)c2ccoc2C)cc1O,inactive
12,O=C(Nc1ccc(O)cc1)c1ccc2c(c1)C(=O)N(N1C(=O)c3ccccc3C1=O)C2=O,inactive
13,CC(C)c1ccc(C2CC(=O)N3CN(C)CSC3=C2C#N)cc1 (configuration not stated),inactive
14,O=C(CCCCl)NC1=NN(c2ccccc2)C(=O)C1,inactive
15,CCOc1cc(/C=C2/N=C(C)C(C(=O)OC)=C2O)ccc1O,inactive
16,NC1=NC(=O)/C(=C\c2ccco2)S1,inactive
17,O=c1[nH]c2ccc(NCc3ccc(F)cc3)cc2[nH]1,inactive
18,C=CCOc1ccccc1CNc1ccc2[nH]c(=O)[nH]c2c1,inactive
19,COc1cc(/C=N/NC(=O)c2ccccc2O)ccc1OC(=O)CC1SC(=O)NC1=O (configuration not stated),inactive
20,CCOc1cc(/C=N/Nc2nc(-c3cccs3)c(NC(C)=O)s2)ccc1O,inactive
21,COc1cc(/C=N\Nc2nc(-c3cccs3)c(NC(C)=O)s2)ccc1O,inactive
22,CCN(CC)c1ccc(NC(=O)COC(=O)COc2ccccc2[N+](=O)[O-])cc1,inactive
23,CCOC(=O)C[n+]1c(C)sc2ccc(OC)cc21,inactive
24,CC(Nc1ccc(N2CCOCC2)cc1)C(=O)N1c2ccccc2CC1C (configuration not stated),inactive

row,SMILES,outcome
1,CCOC(=O)c1cc(-c2ccc(N)cc2)sc1N,inactive
2,COc1cc(/C=N/NC(=O)c2cccs2)ccc1O,inactive
3,Oc1ccc(/C=N/N2CCN(c3ccccn3)CC2)cc1,inactive
4,CCN(CC)c1ccc(/C=N/O)cc1,inactive
5,COc1cc(/C=N/NC(=O)C2COc3ccccc3O2)ccc1O (configuration not stated),inactive
6,COc1cc(/C(C)=N/NC(=O)CSc2nc3ccccc3[nH]2)ccc1O,inactive
7,O=C(CC1SC(=O)N(c2ccccc2)C1=O)Nc1cccc2ccccc12 (configuration not stated),inactive
8,Cc1csc(N/N=C/c2ccc(O)c([N+](=O)[O-])c2)n1,inactive
9,CCN(CC)c1ccc(NC(=O)c2cccnc2)c(C)c1,inactive
10,CCN(CC)c1ccc(NC(=O)c2cccc(F)c2)c(C)c1,inactive
11,Oc1ccc(C=Nc2ccc(N3CCOCC3)cc2)c(O)c1,inactive
12,COc1cc(SC#N)ccc1N=Cc1c(C)[nH]n(-c2ccc(C)cc2C)c1=O,inactive
13,O=C1c2ccccc2NC2(CCCCC2)N1c1ccc(O)cc1,inactive
14,CCN(CC)c1ccc(NC(=O)CSc2nnc3nc(C)cc(C)n23)cc1,inactive
15,COC(=O)C1=C(O)/C(=C/c2cccc(OC)c2O)N=C1C,inactive
16,CN(C)c1ccc(NC(=O)CN2CCN(c3ccc(F)cc3)CC2)cc1,inactive
17,CC(=O)Nc1ccc(N2CCCCC2)cc1,inactive
18,COc1cc(/C=N/NC(=O)CNc2n[nH]c(=O)[nH]c2=O)ccc1O,inactive
19,COc1ccc(OC)c(CCNC(=O)Cn2sc3nc(C)cc(C)c3c2=O)c1,inactive
20,CCN(CC)S(=O)(=O)c1ccc(C(=O)Oc2coc(CSc3nc(C)cc(C)n3)cc2=O)cc1,inactive
21,FC(F)(F)C1CCCN(c2nsc3ccccc23)C1 (configuration not stated),inactive
22,Nc1ncc(N=Nc2cc(C(=O)O)ccc2Cl)s1,inactive
23,CCn1c(SCC(=O)c2ccc(O)c(O)c2)nnc1-c1ccccc1OC,inactive
24,COc1cc(/C=N/NC(=O)c2nnn(-c3nonc3N)c2-c2cccs2)ccc1O,inactive
